The list is not random: actives were taken first. Their share in the collection is about 8.3%.
HCMV inh = qHTS Assay for inhibitors of the human cytomegalovirus (HCMV). HFF cells, HCMV-luciferase reporter, 72 h; hits give low values. actives 4.5% (n = 410,000). activity change, negative = inhibition, % at 57.5 µM. AID 1259415, 2018; in the data active = activity change below about -60%; inconclusive = no clear call, values can overlap the other calls; inactive = above about -39%
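Luciferase read-out from HCMV-luciferase-infected HFFs (MOI 1 PFU/cell) 72 h post infection at 37C; compounds added after 16 h cell attachment; activity normalized between buffer-only basal and Salinomycin (10uM) inhibitor controls.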
HCV inhibitor = qHTS Assay for Inhibitors of Hepatitis C Virus (HCV); Huh7.5.1 HCVcc-Cre infection, luciferase reporter, 44 h; Potency, µM (top dose mostly 41.8 µM), hits mostly inhibitors; actives 3.4% (n = 340,000)
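Seed cells (1,000/well) for 4 h; treat with compound and infect with HCVcc-Cre, moi about 0.5. Incubate 44 h, then detect luciferase activity.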
Marburg entry inh = qHTS for inhibitors of binding or entry into cells for Marburg Virus; Potency, µM (highest dose often 37.8 µM), actives largely listed as inhibitors; Marburg virus pseudotyped entry inhibition, cell reporter; actives 1.8% (n = 300,000); AID 540276, 2011; calls by dose curve; tested in HEK293 cells
Lassa entry inh = qHTS for Inhibitors of binding or entry into cells for Lassa Virus; actives 1.2% (n = 300,000); Potency, µM (top dose mostly 37.9 µM), hits mostly inhibitors; Lassa virus pseudotype entry inhibition, cell reporter; calls by dose curve; tested in HEK293 cells; also: nearly all actives have a fitted effect of over 50% in size
FBPA Giardia inh = qHTS Assay for Inhibitors of Fructose-1,6-bisphosphate Aldolase from Giardia Lamblia; AID 2451, 2010; Potency, µM (doses to about 59.6 µM), most hits filed as inhibitors; actives 0.71% (n = 290,000); A8B2U2; purified Giardia FBPA; also: nearly all actives have a fitted effect of over 55% in size
Target sequence (A8B2U2 whole entry, looked up): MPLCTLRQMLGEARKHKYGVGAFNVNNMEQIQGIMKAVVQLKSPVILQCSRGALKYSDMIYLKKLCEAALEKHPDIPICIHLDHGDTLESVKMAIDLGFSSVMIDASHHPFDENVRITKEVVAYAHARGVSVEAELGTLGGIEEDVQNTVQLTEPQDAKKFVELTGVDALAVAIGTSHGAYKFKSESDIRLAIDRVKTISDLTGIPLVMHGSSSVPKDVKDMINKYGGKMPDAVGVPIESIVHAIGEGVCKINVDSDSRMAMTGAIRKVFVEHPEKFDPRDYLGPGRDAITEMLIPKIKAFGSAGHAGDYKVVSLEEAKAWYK
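40 nM FBPA preincubated 10 min at RT with compound (up to 57.5 uM final), then substrate plus GAPDH/TPI/NAD/arsenate coupling and diaphorase/resazurin added. Fluorescence read after 20 min at RT, 525/598 nm.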
FMDV inh = High Throughput Screening for Foot and Mouth Disease Virus Antivirals; FMDV antiviral cell-based qHTS; Potency, µM (top dose mostly 57.9 µM), actives largely listed as inhibitors; actives 1.2% (n = 410,000); AID 1159524, 2015; calls by dose curve; tested in HEK293T cells; also: read-out not given here; nearly all actives have a fitted effect of over 45% in size
Numbers stand for hits. Unless noted, calls follow the shape of the dose curve; as a rule, active = well fitted curve in the direction sought with a large enough effect; inconclusive = small, poorly fitted or top-dose-only effect, or another doubt; inactive = no such curve, though single readings can be large; an effect the other way counts as inactive or inconclusive.

What do the screens show for `Cc1cc(Cl)c(S(=O)(=O)N2CCCCCC2)cc1OCC(N)=O`?
HCMV inh: inactive; HCV inhibitor: inactive; Marburg entry inh: inactive; Lassa entry inh: inactive; FBPA Giardia inh: inactive; FMDV inh: inconclusive

How did COc1ccccc1-c1csc(C(NC(C)=O)c2ccccc2)n1 (stereo not drawn) do in these assays?
HCMV inh: -79; FMDV inh: inactive

What do the screens show for `CCOc1ccc(NC(=O)CSC2=NN3CCCC(=O)N=C3S2)cc1`?
HCMV inh: inactive; HCV inhibitor: inactive; FBPA Giardia inh: inactive; FMDV inh: inactive

How did O=C(Nc1ccc(Oc2nnc(-c3ccccc3)c3ccccc23)cc1)c1ccccc1 do in these assays?
HCMV inh: -60.0; HCV inhibitor: inactive; Marburg entry inh: inconclusive; Lassa entry inh: inactive; FBPA Giardia inh: inactive; FMDV inh: inconclusive

Results for CCSc1nc2n(n1)C(c1ccc(Cl)cc1Cl)C(C(=O)Nc1ccccc1C)=C(C)N2 (stereo not drawn) ?
HCMV inh: -90.6; Lassa entry inh: inactive; FMDV inh: inactive

Results for COc1ccc(NC(=O)c2[nH]c(C)c(C(C)=O)c2C)cc1S(=O)(=O)Nc1ccc(Br)cc1 ?
HCMV inh: inactive; HCV inhibitor: 14µM; Marburg entry inh: inconclusive; Lassa entry inh: inconclusive; FBPA Giardia inh: inactive; FMDV inh: inactive

How did CCCn1c(N)c(C(=O)CN(C)CC(=O)Nc2cccc(F)c2)c(=O)[nH]c1=O do in these assays?
HCMV inh: inactive; HCV inhibitor: inactive; FMDV inh: inactive

How did CCn1c2ccccc2c2cc(N)ccc21 do in these assays?
HCMV inh: inactive; HCV inhibitor: inactive; Marburg entry inh: inactive; Lassa entry inh: inactive; FBPA Giardia inh: inactive; FMDV inh: inactive

What do the screens show for `O=CNC1CCCc2c1[nH]c1ccc(Cl)cc21` (stereo not drawn)?
HCMV inh: inconclusive; HCV inhibitor: 7.1µM; Marburg entry inh: inconclusive; Lassa entry inh: inconclusive; FBPA Giardia inh: inactive; FMDV inh: inactive

What do the screens show for `COc1ccccc1OCCN1CSC(=S)N(C)C1`?
HCMV inh: -74; HCV inhibitor: inactive; Marburg entry inh: inconclusive; Lassa entry inh: inactive; FBPA Giardia inh: inactive; FMDV inh: inconclusive

How did COc1cc(NC(=S)NC(=O)CCc2ccccc2)cc(OC)c1 do in these assays?
HCMV inh: -84; Marburg entry inh: inactive; Lassa entry inh: inactive; FMDV inh: inactive

What do the screens show for `Cc1nc(Sc2ccc(Cl)cc2)c(C#N)c(C)c1[N+](=O)[O-]`?
HCMV inh: -75.0; HCV inhibitor: inactive; Marburg entry inh: inactive; Lassa entry inh: inactive; FBPA Giardia inh: inactive; FMDV inh: inconclusive

Results for CC(C)(C)c1ccc2c(c1)C(=O)c1ccccc1C2=O ?
HCMV inh: inactive; HCV inhibitor: inactive; Marburg entry inh: inconclusive; Lassa entry inh: 8.9µM; FBPA Giardia inh: inactive; FMDV inh: inactive

How did COCCn1c(=O)c(CCc2ccccc2)nc2cnc(N(C)C)nc21 do in these assays?
FBPA Giardia inh: inactive; FMDV inh: inactive

How did CS(=O)(=O)N1CCC2(CC1)CN(C(c1ccccc1)c1ccccc1)C2 do in these assays?
FBPA Giardia inh: inactive; FMDV inh: inactive

How did CC1OC(O[C@@H]2C(O)CC(O[C@@H]3C(O)C[C@@H](OC4CC[C@]5(C)[C@H](CC[C@H]6[C@@H]5CC[C@]5(C)C(C7=CC(=O)OC7)C(O)C[C@@]65O)C4)OC3C)OC2C)CC(O)C1O (stereo partly drawn) do in these assays?
FBPA Giardia inh: inactive; FMDV inh: inactive

Results for COc1ccccc1CNC(=O)c1cc(C)nc2ccccc12 ?
HCMV inh: inactive; HCV inhibitor: inconclusive; Marburg entry inh: inactive; Lassa entry inh: inactive; FBPA Giardia inh: inactive; FMDV inh: inactive

How did Cc1ccc(NC(=O)COc2ccccc2C(=O)Nc2ccccc2)cc1Cl do in these assays?
HCMV inh: inactive; HCV inhibitor: inactive; Marburg entry inh: inactive; Lassa entry inh: inactive; FBPA Giardia inh: inactive; FMDV inh: inactive

What do the screens show for `O=C1NC(=O)C(=Cc2ccc(-c3cc(Cl)ccc3[N+](=O)[O-])o2)C(=O)N1`?
HCMV inh: inactive; HCV inhibitor: inactive; Marburg entry inh: inconclusive; Lassa entry inh: inactive; FBPA Giardia inh: inactive; FMDV inh: 20µM

What do the screens show for `Cc1ccccc1C(=O)c1cccn1CC(=O)NCCCN1CCCCC1`?
HCMV inh: inactive; HCV inhibitor: inactive; Marburg entry inh: inactive; Lassa entry inh: inactive; FBPA Giardia inh: inactive; FMDV inh: inactive
